Screens (PubChem BioAssay)
This is a sample that favours compounds with a hit; in the whole collection about 21% have one here.
Pf growth 48h = P. falciparum growth inhibition at 48 hours (one generation). P. falciparum luciferase growth in erythrocytes, 48 h. Potency, µM (highest dose often 28.7 µM), inactives show top-dose activity change, negative = inhibition, hits mostly inhibitors. 310,000 compounds, 5.9% hits; further: potency means the concentration at half of the fitted maximal effect; on the % scale 0 is the no-effect control and ±100 the full control effect
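First compound was added to culture medium, then infected red cells at 0.1% parasitemia and 2% hematocrit (final). After incubation at 37 C under 5% CO2, luciferase detection reagent was dispensed and light output recorded.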
Shiga inhibitor = Shiga toxin inhibition; Vero cells, Shiga toxin protein synthesis inhibition reporter; AID 2315; inhibition, % at 38.7 µM; 290,000 compounds, 9.2% hits; in the data active means inhibition mostly above about 28%, no sharp cut-off; inactive means mostly below about 43%; further: 0% is about no effect
Pf growth 96h = P. falciparum growth inhibition at 96 hour, primary screen for plastid delayed-death inhibitors | P. falciparum luciferase reporter growth, 96 h | Potency, µM (highest dose often 28.7 µM), without a hit: at the top dose activity change, negative = inhibition, actives largely listed as inhibitors | 320,000 compounds, 6.9% hits; further: potency means the concentration at half of the fitted maximal effect; on the % scale 0 is the no-effect control and ±100 the full control effect
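Plates of compound plus infected erythrocytes (2% hematocrit, 0.05% parasitemia final) incubate 96 hours, 37 C, 5% CO2. Detection reagent added; reduced luminescence from the parasites' luciferase reporter flags inhibition.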
NS1 inh = influenza NS1 inhibition. Potency, µM (doses to about 46.1 µM), without a hit: top-dose activity, positive = more growth. 270,000 compounds, 0.4% hits; calls by dose curve; further: potency means the concentration at half of the fitted maximal effect; actives are rising curves; nearly all actives have a fitted effect of over 50% in size
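Growth recovery, yeast-based: influenza A NS1 expressed in S. cerevisiae causes slow growth, and suppressors are detected by OD600. The parent strain without NS1 is used as positive control.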
CHX counter = counter-screen for Shiga toxin inhibitors: cycloheximide protein synthesis inhibition; cell reporter, cycloheximide protein synthesis inhibition counterscreen; max response, %; 300,000 compounds, 12% hits; in the data active means max response mostly above about 13%, no sharp cut-off; inactive means mostly below about 14%; further: read at 38.3 µM for the half of the compounds with a filed dose; 0% is about no effect
* marks the source's active call; other numbers are inactive results; [ ] = remark or other dose. Unless noted, the call rests on the fitted dose curve; in most records, active means well fitted inhibition curve with a large enough effect; inconclusive means small, poorly fitted or top-dose-only effect, or another doubt; inactive means no such curve, though single readings can be large or run the other way.

CCN(CC(=O)NCc1cccs1)C(=O)c1ccc(-c2cccc(C(F)(F)F)c2)o1 was read as Pf growth 48h inconclusive and Pf growth 96h 9.28µM*.
Screening COc1ccc(-c2ccoc2)cc1[C@H]1[C@H]2C=CC[C@@H](C)[C@@H]2C(=O)N1Cc1ccccc1 returned Pf growth 48h 10.4µM*, Shiga inhibitor -6.8, Pf growth 96h inconclusive, NS1 inh -14.7% and CHX counter -3.7.
`COc1ccc(NC(=O)Nc2ccccc2SC)cc1` gave Pf growth 48h 239.3%, Shiga inhibitor 105.2*, Pf growth 96h 5.86µM*, NS1 inh -7.7% and CHX counter 29.8*.
For COc1ccc(NC(=O)CN(C)C(=O)c2ccc3ccccc3c2)cc1 the results were Pf growth 48h 20.9% and Pf growth 96h 71.8%.
For CCCc1cc(C(=O)Nc2ccc(F)cc2F)no1 the results were Shiga inhibitor 74.4*, Pf growth 96h 9.2%, NS1 inh -12.1% and CHX counter 58.3*.
For COc1ccc(Br)c(C(=O)Nn2c(C)nc3ccccc3c2=O)c1 the results were Pf growth 48h 1.0%, Shiga inhibitor -2.3, Pf growth 96h 40.0%, NS1 inh -82.7% and CHX counter -4.3.
CCCCCn1c(=O)[nH]c2cc(C(=O)NCCN3CCCCC3C)ccc2c1=O (centres undefined) was read as Pf growth 48h 11.7µM*, Shiga inhibitor -0.9, Pf growth 96h inconclusive, NS1 inh 0.3% and CHX counter -8.4.
O=C(NCC1CCCO1)c1onc(CSc2cccc3ccccc23)c1C(=O)O (centres undefined) was read as Pf growth 48h 13.4%, Shiga inhibitor -9.4, Pf growth 96h 29.7%, NS1 inh 15.4% and CHX counter -3.2.
`COCCn1c(C)cc(/C=C(\C#N)C(=O)OC(C)C(=O)Nc2ccc(NC(C)=O)cc2)c1C` (centres undefined) gave Pf growth 48h 12.8% and Pf growth 96h -3.4%.
Screening CC(C)(C)c1ccc(C(=O)OCC(=O)NC2CC2)cc1 returned Pf growth 48h 9.28µM* and Pf growth 96h inconclusive.
For CC(O)c1cccc(NC2=CC(=O)CC(C)(C)C2)c1 (centres undefined) the results were Pf growth 48h 0.8%, Shiga inhibitor -5.8, Pf growth 96h 102.0%, NS1 inh 12.4% and CHX counter -6.7.
COc1cc2c(cc1OC)C(c1ccccc1)N(S(C)(=O)=O)CC2 (centres undefined) was read as Pf growth 48h -6.9%, Shiga inhibitor -9.2, Pf growth 96h inconclusive, NS1 inh 2.4% and CHX counter 0.7.
CS(=O)(=O)c1cnc(-c2ccccc2)nc1Oc1ccc(Cl)cc1 was read as Pf growth 48h 1.1%, Shiga inhibitor -1.0, Pf growth 96h 20.1%, NS1 inh 11.8% and CHX counter 7.4.
`COc1ccc(NC(=O)Nc2ccccc2F)cc1Cl` gave Pf growth 48h 496.8%, Shiga inhibitor 99.0*, Pf growth 96h inconclusive, NS1 inh -5.9% and CHX counter 32.4*.
`CCOC(=O)c1ccc(NC(=S)NCCc2ccccc2F)cc1` gave Pf growth 48h -5.5%, Shiga inhibitor -6.7, Pf growth 96h 52.4%, NS1 inh -36.5% and CHX counter 12.9.
For CCCc1cc(C(=O)Nc2ccccc2SC)no1 the results were Pf growth 48h 108.6%, Shiga inhibitor 87.6*, Pf growth 96h inconclusive, NS1 inh -41.2% and CHX counter 62.0*.
COc1cc(/C=N/N2CCOCC2)ccc1OCc1ccc(Cl)cc1 was read as Pf growth 48h 5.7%, Shiga inhibitor 81.6*, Pf growth 96h 30.3% and CHX counter 36.9*.
For CCOc1cc(-c2nc(-c3ccc(OC)cc3)no2)cc(OCC)c1OCC the results were Pf growth 48h 15.0%, Shiga inhibitor 29.2, Pf growth 96h inconclusive, NS1 inh -7.0% and CHX counter -3.2.
For C/C(Cn1nc([N+](=O)[O-])cc1C)=N\NC(=O)c1cccc(Br)c1 the results were Pf growth 48h 22.7%, Shiga inhibitor 21.7, Pf growth 96h 19.3%, NS1 inh -4.9% and CHX counter 30.9*.
For CC(C)(C)NC(=O)Cn1c(=O)oc2cc(S(=O)(=O)N3CCc4ccccc43)ccc21 the results were Shiga inhibitor -7.1, Pf growth 96h 1.47µM*, NS1 inh inconclusive and CHX counter -1.2.
Screening COc1cccc(CNC(=O)c2ccc(OCC(=O)N3CCOCC3)c(OC)c2)c1 returned Pf growth 48h -2.6% and Pf growth 96h 17.4%.
O=C(Nc1ccc(CN2CCOCC2)cc1)c1ccc(-c2ccc(Cl)cc2Cl)o1 was read as Pf growth 48h 2.08µM*, Shiga inhibitor -7.5, Pf growth 96h -4.5%, NS1 inh -1.2% and CHX counter 7.8.
CCN(CC)CCn1c(=S)[nH]c2ccc(Cl)cc2c1=O was read as Pf growth 48h 11.7µM*, Shiga inhibitor -8.7, Pf growth 96h -0.9%, NS1 inh 0.6% and CHX counter 7.8.
`CCOc1ccc(/C=C/C(=O)C(C(N)=O)=C2SCCS2)cc1` gave Pf growth 48h -77.2%, Shiga inhibitor 57.2*, Pf growth 96h inconclusive, NS1 inh -5.8% and CHX counter 34.5*.
Nc1ccccc1N=Nc1ccccc1N was read as Pf growth 48h 292.6%, Shiga inhibitor 51.2*, Pf growth 96h 414.6%, NS1 inh -52.6% and CHX counter 44.0*.
`CC(=O)c1cn(Cc2ccccc2)c(=O)[nH]c1=O` gave Pf growth 48h -12.3%, Shiga inhibitor -5.3, Pf growth 96h -2.0% and CHX counter 0.4.
`COC(=O)c1c(C(=O)OC)c2cc(C(=O)c3ccccc3)ccn2c1Cl` gave Pf growth 48h inconclusive, Shiga inhibitor 7.3, Pf growth 96h inconclusive, NS1 inh -9.0% and CHX counter 14.7.
For CN1C(=O)/C(=C2\SC(=S)N(NC(=O)c3cccnc3)C2=O)c2ccccc21 the results were Pf growth 48h 9.3%, Shiga inhibitor -2.3, Pf growth 96h 2.94µM*, NS1 inh -32.2% and CHX counter -1.7.
COc1ccc(-c2nc(C#N)c(NCCCN(C)C)o2)cc1OC was read as Pf growth 48h -7.6%, Shiga inhibitor -0.5, Pf growth 96h -4.5%, NS1 inh 8.3% and CHX counter 9.7.
Screening CCn1c(SCC(=O)N2CCN(c3ccccc3F)CC2)nnc1-c1ccoc1C returned Pf growth 48h 0.0%, Shiga inhibitor -10.4, Pf growth 96h 18.7%, NS1 inh 4.0% and CHX counter 5.3.
For Cc1ccc(-n2nc(C)c(C3C(C#N)=C(N)OC4=C3C(=O)CCC4)c2Cl)cc1 (centres undefined) the results were Pf growth 48h -24.3%, Shiga inhibitor -21.2, Pf growth 96h -14.4%, NS1 inh -7.8% and CHX counter -4.2.
`Cc1ccc(C)c(NC(=S)NC(NC(=O)OCc2ccccc2)C(Cl)(Cl)Cl)c1` (centres undefined) gave Pf growth 48h inconclusive, Shiga inhibitor -6.2, Pf growth 96h 9.28µM*, NS1 inh 14.1% and CHX counter -1.5.
`O=C(CNC(=O)c1ccc(Cl)cc1Cl)OCn1nnc2ccccc2c1=O` gave Pf growth 48h 1.8% and Pf growth 96h 10.7%.
Screening Oc1ccc(-c2nnc(-c3ccc(O)cc3)nn2)cc1 returned Pf growth 48h inconclusive, Shiga inhibitor 25.4, Pf growth 96h inconclusive, NS1 inh 6.2% and CHX counter 25.7*.
